OPRM1-OPRD1 inv: inverse agonist of human OPRM1-OPRD1 heterodimerization; P35372+P41143; cell-based MOR-DOR heterodimer luminescence, inverse agonism; inhibition, % at 9.3 µM; actives 0.21% (n = 340,000); in the data active = inhibition above about 22%, passing the limit was not always enough
HTR5A ag: HTR5A agonism, opioid heterodimer counter-screen | HTR5A agonist assay, luminescence, cell-based | activation, % at 9.3 µM | actives 0.61% (n = 340,000) | AID 504692; in the data active = activation mostly above about 9.5%, no sharp cut-off; inactive = mostly below about 7.6%
Target sequence (P47898 whole entry, looked up): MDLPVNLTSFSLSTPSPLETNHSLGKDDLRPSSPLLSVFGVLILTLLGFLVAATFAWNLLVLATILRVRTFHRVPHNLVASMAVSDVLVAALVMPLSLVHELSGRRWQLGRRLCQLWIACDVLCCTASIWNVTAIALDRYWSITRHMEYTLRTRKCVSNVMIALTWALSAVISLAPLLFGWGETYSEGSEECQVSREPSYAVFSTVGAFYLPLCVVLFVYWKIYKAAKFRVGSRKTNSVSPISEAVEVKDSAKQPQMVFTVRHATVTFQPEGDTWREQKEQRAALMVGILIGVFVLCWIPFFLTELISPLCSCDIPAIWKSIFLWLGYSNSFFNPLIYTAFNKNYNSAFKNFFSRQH
MOR-DOR ag-1: OPRM1-OPRD1 heterodimerization agonism | P35372+P41143 | cells, luminescence | activation, % at 9.3 µM | actives 0.3% (n = 340,000) | AID 504326
HTR5A inv ag: inverse agonist of human HTR5A in OPRM1-OPRD1 counter-screen; HTR5A cell line, luminescence, inverse agonism; inhibition, % at 9.3 µM; actives 0.083% (n = 340,000); AID 504634; in the data active = inhibition mostly above about 23%, no sharp cut-off; inactive = mostly below about 18%
MOR-DOR ag-2: counter-screen for HTR5A agonists: OPRM1-OPRD1 heterodimerization agonism | shares compounds with HTR5A ag | U2OS counter-screen cells, complementation luminescence, 3 h | activation, % at 9.3 µM | actives 13% (n = 800) | AID 504913
HTR5A ag confirm: HTR5A (human) agonism, confirmation. shares compounds with HTR5A ag. HTR5A agonist cell assay, luminescence. activation, % at 9.3 µM. actives 17% (n = 800). AID 504915; in the data active = activation above about 17%
A number is an active result; - = inactive; . = no result shown. Compounds with a hit are over-represented: about 1.1% of the library has one in this group of screens. Rule as the data show it, unless noted: active = activation above about 18%; inactive = the rest.

SMILES	OPRM1-OPRD1 inv	HTR5A ag	MOR-DOR ag-1	HTR5A inv ag	MOR-DOR ag-2	HTR5A ag confirm
C/C(=N\NS(=O)(=O)c1ccc(C)c([N+](=O)[O-])c1)c1cc2ccccc2o1	-	27	-	-	19	-
CN(C)c1ccc(NC(=S)N2CCN(c3ncc(C(F)(F)F)cc3Cl)CC2)cc1	-	15.8	-	-	-	-
O=C(O)c1ccc2c(c1)N(Cc1ccccc1F)C(=O)c1ccccc1S2=O (stereo unspecified)	-	16	-	-	-	-
O=C1CC(c2cccc(Cl)c2)Cc2nc(N3CCN(c4ccccc4)CC3)ncc21 (stereo unspecified)	-	17	-	-	-	-
O=C(NCCc1c[nH]c2ccccc12)C(=O)NCC1OCCCN1S(=O)(=O)c1ccc(F)cc1 (stereo unspecified)	-	16.1	-	-	-	24.3
S=C(Nc1ccccc1Cl)NC1CCN(Cc2ccccc2)CC1	-	-	-	-	.	.
CCN1CCN(C2=C(NS(=O)(=O)c3ccc(NC(C)=O)cc3)C(=O)c3ccccc3C2=O)CC1	-	-	-	-	.	.
Oc1cccc2ccc(Nc3ccccn3)nc12	-	16	-	-	-	-
C/C(=N/NS(=O)(=O)c1ccc(C)cc1C)c1c[nH]c2ccccc12	-	18.4	-	-	-	-
Cn1c(=O)cc(SCC(=O)N2CCN(Cc3ccc4c(c3)OCO4)CC2)c2ccccc21	-	18	-	-	-	-
C=CCN(C/C(=N\O)c1sc(C(=O)OCC)nc1C)c1cccc(Br)c1	-	22	-	-	-	-
O=C(NCCc1c[nH]c2ccccc12)C(=O)NCC1OCCN1S(=O)(=O)c1ccccc1 (stereo unspecified)	-	36	-	-	-	57
Cc1ccc2nc(-c3ccccc3O)c(Nc3ccc4c(c3)OCCO4)n2c1	-	20	-	-	-	37
Cc1ccc(O)c(C(=O)/C=C/c2ccc3c(c2)OCCO3)c1	-	16	-	-	-	-
C=CCN(c1ccccc1)S(=O)(=O)c1cccc(C(=O)N2CCCC2)c1	-	15	-	-	47	-
COc1ccc(C2c3c(-c4ccccc4O)n[nH]c3C(=O)N2Cc2ccco2)cc1OC (stereo unspecified)	-	-	-	-	.	.
Cc1cc(N2CCN(C)CC2)nc2ccc(NC(=S)N3CCCCC3)cc12	-	-	-	-	.	.
COC(=O)c1ccc(NC(=O)COc2cccc3c2OC(C)(C)C3)cc1	-	40	-	-	-	44
CCCC1(c2ccccc2)NC(=O)N(CC(=O)NCC2COc3ccccc3O2)C1=O (stereo unspecified)	-	-	-	-	.	.
Cc1cc(C(F)F)nn1CC(=O)N1CCSCC1	-	16	-	-	-	-
Cc1cc(C)c(S(=O)(=O)NCCc2cc3ccc(C)c(C)c3[nH]c2=O)c(C)c1	-	17	-	-	-	-
CCOC(=O)c1c(C)[nH]c(O)c1C=Nc1ccc(C(F)(F)F)cc1	-	-	-	-	.	.
CC1(C)Cc2cccc(OCC(=O)Nc3ccc(S(N)(=O)=O)cc3)c2O1	-	34	-	-	-	-
CCCCCCCCCS(=O)(=O)Nc1cc(C)ccn1	-	-	-	-	.	.
CCCN1/C(=C2/SC(=S)N(CC)C2=O)C=Cc2ccccc21	-	-	-	-	.	.
SMILES	OPRM1-OPRD1 inv	HTR5A ag	MOR-DOR ag-1	HTR5A inv ag	MOR-DOR ag-2	HTR5A ag confirm
CC(=O)N[C@@H](C)c1nc2ccccc2n1CCCN1CCN(c2nc(-c3ccc(C)cc3)cs2)CC1	-	-	-	-	.	.
CCC(=O)N1CCc2cc(S(=O)(=O)N3CCCC3)ccc21	-	-	-	-	.	.
CSc1cccc(NC(=O)N2CCc3ccc(NC(=O)c4ccccn4)cc3C2)c1	-	15.7	-	-	-	-
CN(c1ccccc1)S(=O)(=O)c1cccc(NC(=O)CSc2nccc(=O)[nH]2)c1	-	-	-	-	.	.
CCOC(=O)C(=CNc1cc(OC)ccc1-n1cccc1)C(=O)OCC	-	16	-	-	-	-
Clc1ccc2c(N/N=C/c3cccc(Br)c3)ccnc2c1	-	-	-	-	.	.
CN(Cc1cccnc1)C(=O)c1ccc(Cl)c(NS(=O)(=O)c2ccc(F)cc2)c1	-	-	-	-	.	.
CC1=NNC(=O)/C1=C\c1cn(-c2ccccc2)nc1-c1ccc(Cl)cc1	-	23	-	-	-	-
O=C(NCCc1c[nH]c2ccccc12)C(=O)NCC1OCCN1S(=O)(=O)c1ccc(Cl)cc1 (stereo unspecified)	-	-	-	-	.	.
CN(CC(=O)NC1CCN(Cc2ccccc2)CC1)S(=O)(=O)c1ccc(Br)s1	-	15	-	-	-	-
COc1cc2cnc(-c3ccsc3)cc2cc1OC	-	22	-	-	-	-
CC(C)CNS(=O)(=O)c1cc(C(=O)OCC(=O)c2ccc3c(c2)OCCO3)c(Cl)cc1Cl	-	-	-	-	.	.
O=C(NCCc1c[nH]c2ccccc12)C(=O)NCC(c1cccnc1)N1CCN(c2ccccc2)CC1 (stereo unspecified)	-	23	-	-	-	40
Cc1cn(C2CC(O)C(CO)O2)c(=O)n(Cc2ccccc2)c1=O (stereo unspecified)	-	-	-	-	.	.
COc1ccc(Cn2c(C)nc3oc4cc(OC)ccc4c(=O)c3c2=O)cc1	-	16	-	-	327	-
Cn1c(O)c(C2=c3ccccc3=NC2=O)[nH]c1=S	-	-	-	-	.	.
O=C(CSc1nnc(-c2ccc(Cl)cc2)n1-c1ccc(Cl)cc1)N/N=C/c1ccco1	-	-	-	-	.	.
Cc1cc(C(=O)COC(=O)c2cccc(O)c2)c(C)n1C1CC1	-	-	-	-	.	.
O=C(NCC1COc2ccccc2O1)c1cccc(S(=O)(=O)NCc2ccccc2)c1 (stereo unspecified)	-	-	-	-	.	.
Cc1cc(=O)oc2cc(OCC(=O)NCCc3c[nH]c4ccc(F)cc34)ccc12	-	-	-	-	.	.
O=C(NNC(=O)c1ccc2ccccc2c1)c1ccc(Cl)c(Cl)c1	-	-	-	-	.	.
CC1CC(C)CN(C2CCCCC2NS(=O)(=O)c2ccc(Cl)cc2)C1 (stereo unspecified)	-	-	-	-	.	.
CCOc1ccc2nc(NC3=NC(c4ccc(OC)cc4)CC(=O)N3)nc(C)c2c1 (stereo unspecified)	-	-	-	-	.	.
CCN(CC)c1ccc(-c2nn3c(-c4n[nH]c5c4CCC5)nnc3s2)cc1	-	16.4	-	-	-	-
CCCCOc1ccc(OCCNC(=O)C2CCCN2C(=O)Nc2ccccc2)cc1 (stereo unspecified)	-	17	-	-	-	-
SMILES	OPRM1-OPRD1 inv	HTR5A ag	MOR-DOR ag-1	HTR5A inv ag	MOR-DOR ag-2	HTR5A ag confirm
CC(=O)NC1C(=O)N(Cc2ccccc2)c2ccc(Br)cc21 (stereo unspecified)	-	-	-	-	.	.
C/C(=N/NS(=O)(=O)c1ccc(C)cc1C)c1ccc2c(c1)OCO2	-	20.1	-	-	-	-
CCOCCCNc1nc2c(C)cccn2c(=O)c1/C=C1\SC(=S)N(CC(C)C)C1=O	-	-	-	-	.	.
Cc1ccc(-n2cc(CNCCCn3cccn3)c(-c3cccc(C)c3)n2)cc1	-	-	-	-	.	.
Cn1c(CN2CCCCC2)nc2cc(NC(=O)c3ccc(Cl)cc3)ccc21	-	39	-	-	-	44
O=C(COc1ccccc1)Nc1ccc(-c2nnc(-c3ccco3)o2)cc1	-	16	-	-	-	-
O=C(NCCc1ccc(F)cc1)C(=O)NCC1CCCN1S(=O)(=O)c1cccs1 (stereo unspecified)	-	15.3	-	-	-	-

Assay outcomes deposited in PubChem BioAssay by The Scripps Research Institute Molecular Screening Center.
